Measurements: ChEMBL document CHEMBL1157539, “Thousands of chemical starting points for antimalarial lead identification” (Nature, 2010)

What was measured:
Assay type in all cases: functional
Plasmodium falciparum [1] = experiment: GSK_TCMDC: Inhibition of Plasmodium falciparum 3D7 in whole red blood cells, using parasite LDH activity as an index of growth. Test compounds present at 2uM
Plasmodium falciparum [2] = experiment: GSK_TCMDC: Inhibition of Plasmodium falciparum Dd2 in whole red blood cells, using parasite LDH activity as an index of growth. Test compounds present at 2uM
HepG2 = experiment: GSK_TCMDC: Percent inhibition of human HepG2 cell line. Test compounds present at 10uM.

| Compound | Inhibition (Plasmodium falciparum [1]) [%] | Inhibition (Plasmodium falciparum [2]) [%] | Inhibition (HepG2) [%] |
| --- | --- | --- | --- |
| COc1ccc(-n2cc(CNCCCn3ccnc3)c(-c3cccc(F)c3)n2)cc1 | 98 | 17 | 21 |
| O=C(Nc1cccc(-c2cccc(-c3nc4ccccc4[nH]3)c2)c1)Nc1ccc(Cl)c(Cl)c1 | 100 | 98 | 78 |
| O=C(Nc1ccc(F)cc1)NC1CCN(c2ccnc3cc(Cl)ccc23)CC1.O=C(O)C(F)(F)F | 97 | 57 | 10 |
| COc1ccc(OCCCON)cc1.Cl | 98 | 0 | 3 |
| CCCC(CNC(=O)c1cc2c(Cl)cc(Cl)cc2[nH]1)CNc1cc(=O)c2ccccc2[nH]1.O=C(O)C(F)(F)F (configuration not stated) | 100 | 94 | 9 |
| CCOc1ccccc1C=CC(=O)Nc1ccc2nc(N3CCN(C)CC3)cc(C)c2c1 | 100 | 91 | 16 |
| CCCCNc1c(C(=O)OCC)c(C)nc2c1[nH]c1ccccc12 | 100 | 58 | 0 |
| CCCc1cc(Cc2cnc(N)nc2N)cc(CCC)c1OCCCCC(=O)OCC | 93 | 0 | 1 |
| Cc1ccc(CNC(=O)c2cnc(N3CCN(c4ccncc4)CC3)c(Cl)c2)cc1.O=C(O)C(F)(F)F | 92 | 6 | 27 |
| CN1CCN(c2cc(NC(=O)Nc3ccc(-c4ccncc4)c(Cl)c3)ccc2Br)CC1 | 100 | 99 | 23 |
| CC(C)(CNCCOc1ccc(Cl)cc1)c1nc(-c2ccnc(N)n2)c(-c2ccc(Cl)c(O)c2)[nH]1.Cl | 97 | 19 | 45 |
| O=C(O)C(F)(F)F.O=S(=O)(NCCN1CCCC1)c1ccc(-c2ccc(CNCc3ccc(F)cc3)cc2)cc1F | 82 | 21 | 40 |
| NC(=O)c1cc2nc(NC3CCC3)nc(Nc3cccc4[nH]ncc34)c2[nH]1.O=CO | 100 | 62 | 9 |
| CCOC(=O)c1ccc(-c2c(C(F)(F)F)noc2-c2cc(CC)c(OC)cc2O)o1 | 100 | 95 | 0 |
| Cc1c(C)n(C2CCCC2)c2ncnc(OC3CCN(CC(=O)NCC4CC4)CC3)c12 | 89 | 89 | 20 |
| COc1cc(NC(=O)/C=C/c2cc(F)cc(F)c2F)cc(OCCN2CCCCC2)c1.O=C(O)C(=O)O | 100 | 80 | 10 |
| O=C(Nc1ccc(Cl)cc1)Nc1ccc2c(c1)N1CCN=C1S2 | 99 | 100 | 15 |
| Cc1ccc(S(=O)(=O)N(CCCNCc2cccc(O)c2)c2ccccc2)cc1 | 95 | 94 | 6 |
| Cc1ccoc1C(=O)Nc1cccc(-c2cccc(-c3nc4ccccc4[nH]3)c2)c1 | 85 | 20 | 43 |
| Cc1cc(-c2nc3cncc(-c4cccc(CN5CCCC5Cc5cccnc5)c4)c3n2C)nn1C.O=C(O)C(F)(F)F (configuration not stated) | 83 | 73 | 0 |
| Oc1cc(NCCCNC2CCc3c(Cl)cc(Cl)cc32)nc2ccccc12 (configuration not stated) | 100 | 29 | 3 |
| CCC(N)(C#Cc1ccc(-c2c(C)[nH]c(C)c(Br)c2=O)cc1)CC | 97 | 96 | 0 |
| Cc1ccc(-c2nc(NC(=O)Nc3ccc(C(F)(F)F)cc3)sc2C)cc1Cl | 99 | 86 | 29 |
| CN1CCN(c2ccc(-c3cccc(NC(=O)c4cccc([N+](=O)[O-])c4)c3)nn2)CC1 | 99 | 35 | 21 |
| O=C(N[C@@H](Cc1ccccc1)C(=O)NCCN1CCCC1)c1ccc(O)c(-c2ccc(Cl)c(Cl)c2)c1 | 95 | 46 | 8 |
| CC(Nc1ccc2c(c1)OCCO2)C(=O)Nc1cc(C(F)(F)F)ccc1N1CCOCC1 (configuration not stated) | 98 | 70 | 0 |
| Cc1ccc(NC(=O)c2cccc(CN3CCCN(Cc4cccc(O)c4)CC3)c2)cc1F.O=C(O)C(F)(F)F | 99 | 45 | 20 |
| CC(=O)Nc1ccc(C(=O)Nc2cccc(-c3ccc(-c4nc5cccc(C)c5[nH]4)cc3)c2)cn1 | 100 | 94 | 25 |
| COc1ccc(NC(=O)/C=C/c2ccc(Cl)c(Cl)c2)cc1N1CCN(C)CC1 | 90 | 20 | 23 |
